This is part of a sample that, as a whole, favours compounds with a hit. Of some 83,000 tested, about 20% had one in any assay.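 Interpretation: 100, growth as untreated; towards 0, rising growth inhibition; 0, no net growth; 0 to -100, cell death. Compounds scoring below 10 were considered active.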 Active and inactive are the calls of the source.
Key:
Assay in all cases: NCI-60 one-dose screen, 48 h (100 = growth as untreated, 0 = no growth, -100 = all killed)
Details in all cases: 10 µM
HT29 colon = tested on: HT29 colon
SNB-75 CNS = tested on: SNB-75 CNS
SNB-19 CNS = tested on: SNB-19 CNS
U251 CNS = tested on: U251 CNS
PC-3 prostate = tested on: PC-3 prostate
SK-MEL-5 melanoma = tested on: SK-MEL-5 melanoma
UACC-62 melanoma = tested on: UACC-62 melanoma
LOX IMVI melanoma = tested on: LOX IMVI melanoma
SK-MEL-28 melanoma = tested on: SK-MEL-28 melanoma
SK-MEL-2 melanoma = tested on: SK-MEL-2 melanoma

Structure (SMILES) | growth (HT29 colon) | growth (SNB-75 CNS) | growth (SNB-19 CNS) | growth (U251 CNS) | growth (PC-3 prostate) | growth (SK-MEL-5 melanoma) | growth (UACC-62 melanoma) | growth (LOX IMVI melanoma) | growth (SK-MEL-28 melanoma) | growth (SK-MEL-2 melanoma)
CC(C)(C)c1cc(Br)cc(C(C)(C)C)c1O | 113% (inactive) | 95.7% (inactive) | 104% (inactive) | 99.8% (inactive) | 94.4% (inactive) | 102% (inactive) | 99.3% (inactive) | 99.1% (inactive) | 112% (inactive) | 118% (inactive)
COc1ccc2c(c1)[n+]([O-])c(C#N)c(NC(=O)c1ccco1)[n+]2[O-] | 101% (inactive) | 110% (inactive) | 95.6% (inactive) | 98.5% (inactive) | 179% (inactive) | 79.3% (inactive) | 98.2% (inactive) | 95.1% (inactive) | 120% (inactive) | 101% (inactive)
Cc1ccc(NC(=O)CSc2nc3ccccc3c(=O)n2CCc2ccccc2)c(C(=O)O)c1 | 111% (inactive) | 84.3% (inactive) | 105% (inactive) | 101% (inactive) | 97.8% (inactive) | 105% (inactive) | 99.9% (inactive) | 99.6% (inactive) | 108% (inactive) | 89.8% (inactive)
Nc1ncn(C2OC(CO)C(O)C2O)c(=O)n1 (stereo unspecified) | 6.45% (active) | -32.7% (active) | 17.2% (inactive) | 5.19% (active) | -30.7% (active) | 25.5% (inactive) | -8.83% (active) | -33.7% (active) |  | -21.2% (active)
CSc1nc(=O)n(Cc2ccc(F)cc2)c(=O)n1Cc1ccc(C)cc1 | 101% (inactive) | 74.9% (inactive) | 100% (inactive) | 94.7% (inactive) | 88.5% (inactive) | 107% (inactive) | 93.5% (inactive) | 90.9% (inactive) | 108% (inactive) | 108% (inactive)
CN(C)CCN1C(=O)c2cccc3cc(N)cc(c23)C1=O | 9.24% (active) | -5.61% (active) | 24.5% (inactive) | 18.4% (inactive) | 12.6% (inactive) | 8.79% (active) | 13.3% (inactive) | 6.24% (active) |  | 29.1% (inactive)
COc1cc(/C=C2\CCCC3=C2N=C2SC=NN2C3c2cc(OC)c(OC)c(OC)c2)cc(OC)c1OC (stereo unspecified) | 3.26% (active) | 19.7% (inactive) | 46.4% (inactive) | 8.08% (active) | 66.4% (inactive) | 16.3% (inactive) | -51.7% (active) | -36.9% (active) | 42.5% (inactive) | 89.3% (inactive)
COc1cc(/C=N/NC(=O)c2ccccc2Nc2ccnc(C(F)(F)F)c2)ccc1O | 118% (inactive) | 94.1% (inactive) | 93.2% (inactive) | 106% (inactive) | 111% (inactive) | 106% (inactive) | 115% (inactive) | 114% (inactive) | 118% (inactive) | 113% (inactive)
CN(C)C(=S)N/N=C\C=N/NC(=S)N(C)C | 13.5% (inactive) | 64% (inactive) | 90.3% (inactive) | 42.8% (inactive) | -18.4% (active) | 64.8% (inactive) | 73.2% (inactive) | 43.9% (inactive) |  | 85% (inactive)
CN1CC[C@@H](c2c(O)cc(O)c3c(=O)cc(-c4ccccc4Cl)oc23)[C@@H](O)C1 | -7.65% (active) | -71.9% (active) | 13.6% (inactive) | 8.62% (active) | -48.9% (active) | -38.5% (active) | -48.8% (active) | 5.25% (active) |  | -40.7% (active)

From PubChem BioAssay (NCI)
